± gives the standard deviation of the averaged measurements.

What all share (assay): growth (OD600 after 10 h); higher = more growth (less inhibition)
In assay [1] the test system is E. coli TESEC Alr+ wild-type control. The note with it: compound 0.1 mM; raw OD600 reference: median of DMSO wells 0.241, cell-free background 0.041. How it is done: (§1)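 TESEC Mtb Alr E. coli, or the Alr+ wild-type control, in 384-well plates with Prestwick library compounds at 0.1 mM and 1% DMSO, across arabinose induction levels of 1E3 to 1E7 nM. Growth is read as OD600 after 10 h at 37 °C in triplicate biological replicates.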

Assay [2] concerns E. coli TESEC Mtb Alr. The settings on record: compound 0.1 mM. How it is done: as §1
Another assay concerns E. coli TESEC Mtb Asd. The note with it: compound 0.1 mM. The method, then: (§2)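 TESEC E. coli strains in which the native enzyme is deleted and replaced by arabinose-inducible Mtb Asd, DapB, CysH or TrpD, each grown in its selective medium. Strains were screened against the Prestwick library at 0.1 mM and 1% DMSO in 384-well format at low and high arabinose induction. Growth is read as OD600 after 10 h in triplicate.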

For a further assay, the system named is E. coli TESEC Mtb DapB. The settings on record: compound 0.1 mM. How it is done: as §2
The subject of assay [3] is E. coli TESEC Alr+ wild-type control. The note with it: compound 0.1 mM; raw OD600 reference: median of DMSO wells 0.49, cell-free background 0.052. How it is done: (§3)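 TESEC Mtb Alr E. coli (ΔaraC ΔtolC ΔentC Δalr ΔdadX, arabinose-inducible Mtb Alr) or the Alr+ wild-type control strain, grown in defined M9-fructose medium without D-alanine in 96-well plates with Prestwick library compounds at 0.1 mM and 1% DMSO. Low Alr induction is 0.1 µM arabinose and high induction is 10 mM arabinose.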

Assay [4] concerns E. coli TESEC Mtb Alr. The settings on record: compound 0.1 mM. How it is done:
as §3
The source holds these as a separate data set.

The mark [5] stands for this setting: arabinose 1000 nM, raw OD600 reference: median of DMSO wells 0.294, cell-free background 0.041.
Where [6] appears, read: arabinose 10000 nM, raw OD600 reference: median of DMSO wells 0.264, cell-free background 0.041.
[7] abbreviates: arabinose 100000 nM, raw OD600 reference: median of DMSO wells 0.201, cell-free background 0.041.
Setting [8] is: arabinose 1000000 nM, raw OD600 reference: median of DMSO wells 0.193, cell-free background 0.041.
Setting [9] is: arabinose 10000000 nM, raw OD600 reference: median of DMSO wells 0.146, cell-free background 0.041.
The mark [10] stands for this setting: arabinose induction (level): High, raw OD600 reference: median of DMSO wells 0.331, cell-free background 0.041.
Setting [11] is: arabinose induction (level): Low, raw OD600 reference: median of DMSO wells 0.417, cell-free background 0.041.
The mark [12] stands for this setting: arabinose induction (level): High, raw OD600 reference: median of DMSO wells […], cell-free background 0.041.
Setting [13] is: arabinose induction (level): Low, raw OD600 reference: median of DMSO wells 0.227, cell-free background 0.041.
[14] abbreviates: arabinose 100 nM, raw OD600 reference: median of DMSO wells 0.413, cell-free background 0.052.
Setting [15] is: arabinose 10000000 nM, raw OD600 reference: median of DMSO wells […], cell-free background 0.052.

As for `COC(=O)C1=C(C)NC(C)=C(C(=O)OCC(C)C)C1c1ccccc1[N+](=O)[O-]` (configuration not stated) [Nisoldipine], the growth in assay [1] was found to be 0.0411 ± 0.00044; with E. coli TESEC Mtb Alr [2] (setting [5]) it was 0.189 ± 0.022; with E. coli TESEC Mtb Alr [2] (setting [6]), 0.1989 ± 0.0016; with E. coli TESEC Mtb Alr [2] (setting [7]), 0.133 ± 0.0061; with E. coli TESEC Mtb Alr [2] (setting [8]), 0.101 ± 0.011; in the assay with E. coli TESEC Mtb Alr [2] (setting [9]), 0.112 ± 0.0029. Besides, the growth amounted to 0.0578 ± 0.0013 in the assay on E. coli TESEC Mtb Asd (setting [10]); 0.0593 ± 0.0039 in the assay on E. coli TESEC Mtb Asd (setting [11]); 0.122 ± 0.0061 with E. coli TESEC Mtb DapB (setting [12]); 0.114 ± 0.0044 in the assay with E. coli TESEC Mtb DapB (setting [13]); 0.433 ± 0.007 in assay [3]; 0.386 ± 0.0062 in the assay with E. coli TESEC Mtb Alr [4] (setting [14]). The compound further came in with a growth in the assay with E. coli TESEC Mtb Alr [4] (setting [15]) of 0.223 ± 0.012.
Consider `CN1CCN(C2=Nc3cc(Cl)ccc3Nc3ccccc32)CC1` [Clozapine], for which the growth in assay [1] is 0.156 ± 0.008; in the assay on E. coli TESEC Mtb Alr [2] (setting [5]), 0.206 ± 0.0044; in the assay on E. coli TESEC Mtb Alr [2] (setting [6]), 0.242 ± 0.0072; in the assay with E. coli TESEC Mtb Alr [2] (setting [7]) it was 0.178 ± 0.011; in the assay with E. coli TESEC Mtb Alr [2] (setting [8]), 0.1 ± 0.0026; with E. coli TESEC Mtb Alr [2] (setting [9]) it was 0.154 ± 0.0034. The growth came out at 0.143 ± 0.018 in the assay on E. coli TESEC Mtb Asd (setting [10]); 0.293 ± 0.0055 with E. coli TESEC Mtb Asd (setting [11]); 0.17 ± 0.0049 in the assay on E. coli TESEC Mtb DapB (setting [12]); 0.205 ± 0.0082 with E. coli TESEC Mtb DapB (setting [13]); 0.502 ± 0.044 in assay [3]; 0.41 ± 0.0084 in the assay on E. coli TESEC Mtb Alr [4] (setting [14]). Further, in the assay with E. coli TESEC Mtb Alr [4] (setting [15]), the growth worked out at 0.32 ± 0.011.
With `Cc1nnc(NS(=O)(=O)c2ccc(N)cc2)s1` [Sulfamethizole], the growth in assay [1] was 0.254 ± 0.0053; in the assay on E. coli TESEC Mtb Alr [2] (setting [5]), 0.288 ± 0.011; in the assay on E. coli TESEC Mtb Alr [2] (setting [6]) it was 0.236 ± 0.004; in the assay with E. coli TESEC Mtb Alr [2] (setting [7]), 0.211 ± 0.032; with E. coli TESEC Mtb Alr [2] (setting [8]), 0.155 ± 0.0088; in the assay with E. coli TESEC Mtb Alr [2] (setting [9]) it was 0.139 ± 0.0043. Moreover, the growth in the assay with E. coli TESEC Mtb Asd (setting [10]) turned out to be 0.326 ± 0.045; with E. coli TESEC Mtb Asd (setting [11]), 0.433 ± 0.018; in the assay with E. coli TESEC Mtb DapB (setting [12]), 0.189 ± 0.0042; in the assay with E. coli TESEC Mtb DapB (setting [13]), 0.183 ± 0.0058; in assay [3], 0.462 ± 0.018; in the assay with E. coli TESEC Mtb Alr [4] (setting [14]), 0.411 ± 0.011. The same compound yielded a growth in the assay on E. coli TESEC Mtb Alr [4] (setting [15]) of 0.33 ± 0.011.
With `Clc1ccc(Nc2nnc(Cc3ccncc3)c3ccccc23)cc1` [Vatalanib], the growth is 0.104 ± 0.031 in assay [1]; 0.0967 ± 0.038 with E. coli TESEC Mtb Alr [2] (setting [5]); 0.0476 ± 0.003 in the assay with E. coli TESEC Mtb Alr [2] (setting [6]); 0.0763 ± 0.0031 in the assay on E. coli TESEC Mtb Alr [2] (setting [7]); 0.0489 ± 0.0002 in the assay on E. coli TESEC Mtb Alr [2] (setting [8]); 0.0787 ± 0.0014 with E. coli TESEC Mtb Alr [2] (setting [9]). For the same compound, the growth was found to be 0.112 ± 0.017 in the assay with E. coli TESEC Mtb Asd (setting [10]); 0.0893 ± 0.021 in the assay on E. coli TESEC Mtb Asd (setting [11]); 0.203 ± 0.081 in the assay with E. coli TESEC Mtb DapB (setting [12]); 0.15 ± 0.015 with E. coli TESEC Mtb DapB (setting [13]); 0.514 ± 0.0082 in assay [3]; 0.303 ± 0.17 in the assay on E. coli TESEC Mtb Alr [4] (setting [14]). In the assay on E. coli TESEC Mtb Alr [4] (setting [15]), this compound gave a growth of 0.0605 ± 0.0043.

The values above are taken from the supplement of paper PMC9262897, “Low-cost anti-mycobacterial drug discovery using engineered E. coli” (Nature Communications, 2022).
